A selection: hits, their analogues and other compounds. The true share with any hit is near 5.1%.
NR3A LBD binder: NR3A (human) ligand-binding domain modulation | NR3A LBD differential scanning fluorimetry, Tm shift; 0% = protein alone, 100% = glycine-bound protein | Tm shift relative to glycine control, % at 25 µM | 340,000 tested, 2.5% active;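 active = melting temperature shift of at least 10% of the positive control shift, at one fixed dose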
ANO1 activ: mouse TMEM16A channel activation, primary screen; B-score at 10 µM; HEK293 TMEM16A/YFP-H148Q/I152L, iodide quench fluorescence; stronger effect = lower value; AID 623877; 340,000 tested, 0.3% active;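 active = fluorescence-ratio B-score plate-corrected deviation score at least 3 library SD below zero, with starting fluorescence score within 5 deviations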;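 also: channel opened by trigger with iodide after compound preincubation; score built on the fluorescence ratio of max minus min over baseline; more negative score means more quench and so TMEM16A activation or potentiation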
Target sequence (Q8BHY3 whole entry, looked up): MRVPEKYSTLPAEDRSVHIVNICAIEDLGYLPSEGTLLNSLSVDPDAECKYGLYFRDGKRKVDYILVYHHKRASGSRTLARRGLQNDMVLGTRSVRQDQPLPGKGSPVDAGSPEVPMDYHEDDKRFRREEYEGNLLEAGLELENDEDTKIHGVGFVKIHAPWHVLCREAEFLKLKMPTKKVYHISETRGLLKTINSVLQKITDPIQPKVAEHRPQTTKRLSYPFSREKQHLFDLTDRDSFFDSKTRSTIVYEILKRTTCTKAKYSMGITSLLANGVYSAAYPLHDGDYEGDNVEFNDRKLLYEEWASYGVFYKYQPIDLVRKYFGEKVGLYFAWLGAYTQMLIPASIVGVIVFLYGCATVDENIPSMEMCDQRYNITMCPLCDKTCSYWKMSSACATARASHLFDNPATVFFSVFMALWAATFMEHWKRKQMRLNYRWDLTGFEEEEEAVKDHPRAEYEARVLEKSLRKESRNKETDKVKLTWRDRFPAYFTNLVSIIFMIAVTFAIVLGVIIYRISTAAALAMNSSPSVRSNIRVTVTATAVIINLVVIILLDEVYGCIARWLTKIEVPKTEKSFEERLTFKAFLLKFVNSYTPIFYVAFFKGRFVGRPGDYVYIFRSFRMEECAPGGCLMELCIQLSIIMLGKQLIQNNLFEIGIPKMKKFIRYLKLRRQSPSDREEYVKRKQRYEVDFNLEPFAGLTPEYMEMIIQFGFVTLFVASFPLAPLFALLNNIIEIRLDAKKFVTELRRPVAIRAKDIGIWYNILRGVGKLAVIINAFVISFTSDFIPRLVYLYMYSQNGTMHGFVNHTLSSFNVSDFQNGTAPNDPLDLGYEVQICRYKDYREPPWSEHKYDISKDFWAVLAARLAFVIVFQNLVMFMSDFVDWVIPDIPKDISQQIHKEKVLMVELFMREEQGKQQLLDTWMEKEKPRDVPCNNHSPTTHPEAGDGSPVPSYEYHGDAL
CRFBP-R2 block: antagonists of CRF-binding protein/CRF-R2 receptor complex; 350,000 tested, 0.59% active; HEK293 CRF-R2/CRF-BP, CRF-induced calcium fluorescence; AID 588475; inhibition, % at 11.8 µM;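 active = inhibition of the ligand-induced calcium signal above about 50% at the single tested concentration, limit read from the data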
CRFR2-BP ag: agonists of human CRF-binding protein/CRF-R2 receptor complex; activation, % at 13.2 µM; 350,000 tested, 0.46% active; HEK293 CRF-R2/CRF-BP, calcium dye fluorescence (FLIPR); percent of saturating CRF peptide response;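 active = activation of at least 50%, plus an integration ratio under a set limit after plate pattern correction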;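 also: plate controls were neutral control wells without compound for no effect and CRF at EC100 for full effect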
MPTP block: permeability transition pore inhibition. isolated mouse mitochondria, Ca2+ swelling absorbance, 30 min. inhibition, % at 10 µM. AID 602449. 360,000 tested, 1.4% active;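 active = inhibition of 50% or more, scaled per plate between neutral and stimulator controls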;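 also: 0% = DMSO wells given calcium and 100% = 1 mM EGTA wells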
TMEM16A inh: blocks the mouse calcium-activated chloride channel TMEM16A. normalized B-score (activity score, 25-100; higher = stronger inhibition) at 10 µM. 310,000 tested, 1.2% active. Q8BHY3. HEK293 TMEM16A/YFP iodide influx fluorescence, ionomycin;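 active = ratio plate-corrected score three or more library SD toward inhibition, starting fluorescence score within five deviations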;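 also: score derived from kinetic fluorescence span divided by baseline fluorescence per well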
Starred values were filed as active, the others as inactive; i = inactive; . = no result given.

SMILES	NR3A LBD binder	ANO1 activ	CRFBP-R2 block	CRFR2-BP ag	MPTP block	TMEM16A inh
Cc1c(N(C)C(=O)c2ccc3c(c2)OCO3)c(=O)n(-c2ccccc2)n1C	0.1	i	8.8	-1.3	-0.5	i
Cc1ccc2c(c1)c1c3n2CCN(C(=O)C2CC2)C3CCC1 (stereo unspecified)	1.5	i	2.1	-0.7	0.9	i
CCCC(O)(c1ccc(OC)cc1)C(CN1CCOCC1)c1ccc(Cl)cc1 (stereo unspecified)	6.8	i	-34.6	-1.9	-2.2	i
COC(=O)[C@H](Cc1ccccc1)[C@@H](C)OS(N)(=O)=O	-1.4	i	-2.0	0.1	-1.3	i
CCCC12CN(C(=O)c3ccc([N+](=O)[O-])cc3)CC(C)(CN(C(=O)c3ccc([N+](=O)[O-])cc3)C1)C2=O	-4.9	i	126.3*	-0.7	1.8	i
COc1cccc(/C=C2\SC(=S)N(NS(=O)(=O)c3ccccc3)C2=O)c1OC	0.0	i	63.5*	-0.2	2.7	i
CC(=O)Nc1cccc(-c2csc(Nc3ccc(C)cn3)n2)c1	27.1*	i	-80.1	-1.1	1.5	i
COc1ccc(NC(=O)CNc2ccccc2N2CCCC2=O)cc1S(=O)(=O)N1CCOCC1	1.4	i	-5.1	2.4	-0.7	.
CCCOc1ccc(NC(=O)CC2C(=O)N(Cc3ccccc3)C(=S)N2Cc2cccs2)cc1 (stereo unspecified)	16.5*	i	-15.0	0.4	5.1	i
O=C(Nc1ccc(-c2nc3cc(NC(=O)c4cccs4)ccc3o2)cc1)c1cccs1	56.8*	i	26.5	0.8	0.0	i
COc1ccc(/C=N/Nc2nonc2N)cc1OC	-8.4	i	-15.9	-2.2	1.1	i
Cc1cccc(CN2[C@H](CO)C=CS2(=O)=O)c1	.	.	.	.	-1.7	.
CC(=O)c1ccc(-c2ccc(C(=O)NC3CC(C)(C)NC(C)(C)C3)o2)cc1	-1.1	i	7.3	0.3	-2.1	i
CCOc1ccccc1N1CCN(C(=O)NCc2ccc(Cl)cc2)CC1	1.7	i	3.4	-3.2	-1.9	i
O=S1(=O)CCN(CCc2ccccc2)CC1	.	.	-33.7	0.8	-0.2	.
Cc1ccc(NC(=O)CC2S/C(=N/N=C/C=C/c3ccccc3)NC2=O)cc1Cl (stereo unspecified)	15.2*	i	6.4	2.6	-3.3	i
Cc1ccccc1CNC(=O)C(=O)NCCC1CCCCN1S(=O)(=O)c1cccs1 (stereo unspecified)	-0.3	i	1.4	3.2	-1.7	i
Cc1ccc2c(c1)N(C(=O)CCC(=O)N1CCOCC1)CCO2	0.3	i	4.6	0.6	-1.4	i
O=C(Nc1ccc(Cc2ccc(NC(=O)Nc3cccnc3)cc2)cc1)Nc1cccnc1	.	.	-16.0	-3.1	-1.3	.
O=C1/C(=C/c2cccc([N+](=O)[O-])c2)Oc2cc(O)ccc21	-0.3	i	4.2	29.6	5.6	i
O=C(Nc1ccc(F)cc1)c1ccc2c(=O)n3c(nc2c1)CCCCC3	0.5	i	18.5	0.5	-4.2	25*
COc1ccc(S(=O)(=O)n2cccc2)c(OC)c1	-1.8	i	-32.8	1.8	1.1	i
CC(Oc1cccnc1[N+](=O)[O-])C(=O)N1CCc2ccccc21 (stereo unspecified)	1.1	i	-3.3	-1.2	-0.4	.
CS(=O)(=O)N(Cc1ccco1)Cc1ccccc1Cl	0.1	i	4.1	-1.6	4.5	i
COc1ccc(C(=O)N/N=C/c2ccc(SC)cc2)cc1	10.2*	i	31.4	-0.7	-0.6	i
Cc1ccc(C(=O)N/C(=C\c2ccc(-c3ccc([N+](=O)[O-])cc3)o2)C(=O)NC2CCS(=O)(=O)C2)cc1 (stereo unspecified)	-5.0	i	-125.8	95.2*	20.4	i

Screens deposited in PubChem by several laboratories.
